A selection: hits, their analogues and other compounds. The true share with any hit is near 4.7%.
D1 antag – blocks dopamine activation of the human D1 receptor. activity change, negative = inhibition, % at 10 µM. P21728. hit rate 3.2% among 360,000. HEK293 TREx D1 cells, calcium flux, dopamine EC80; stronger effect = lower value. AID 504652; in the data active = activity change below about -30%
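Compound effects on dopamine-evoked calcium signalling were measured in tetracycline-induced HEK293 Trex D1 cells. Dopamine at EC80 followed a 180 s compound pre-read, and fluorescence was tracked kinetically for 180 s more.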
TRHR agonist – agonists of human TRH receptor; hit rate 0.18% among 360,000; activation, % at 2 µM; TRHR cells, calcium flux fluo-8, FDSS agonist mode
Target sequence (P34981 whole entry, looked up): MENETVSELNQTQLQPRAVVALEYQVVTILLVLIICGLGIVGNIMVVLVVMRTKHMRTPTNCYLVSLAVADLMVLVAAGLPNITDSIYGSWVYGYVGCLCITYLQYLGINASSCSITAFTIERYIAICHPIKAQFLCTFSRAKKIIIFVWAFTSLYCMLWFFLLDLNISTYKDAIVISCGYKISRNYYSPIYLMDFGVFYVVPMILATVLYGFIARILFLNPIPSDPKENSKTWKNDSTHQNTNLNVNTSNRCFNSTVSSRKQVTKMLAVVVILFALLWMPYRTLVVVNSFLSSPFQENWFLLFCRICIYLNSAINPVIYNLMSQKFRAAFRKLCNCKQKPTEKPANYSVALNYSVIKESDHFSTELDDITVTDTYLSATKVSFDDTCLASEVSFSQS
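In this calcium-flux screen, cells bearing human TRHR are dye-loaded with fluo-8, baselined for 10 cycles, then exposed to library compounds; positive kinetic calcium responses during the agonist phase mark hits, with TRH as control.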
D1 ag – human D1 receptor agonism; hit rate 1% among 360,000; AID 504660; HEK293 T-REx D1 cells, calcium flux, agonist mode; activation, % at 2 µM; P21728
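Inducible HEK293 T-REx D1 cells, force-coupled to calcium signalling, were plated at 4000 cells/well with tetracycline and held overnight at 30 C. After no-wash calcium dye loading, compound-evoked calcium rise over 180 s flagged agonists.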
TRHR enhancer – allosteric enhancers of human TRH receptor; TRHR cells, fluo-8 calcium fluorescence, EC20 TRH enhancement; enhancement, % at 2 µM; P34981; hit rate 0.66% among 360,000; in the data active = enhancement above about 30%
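Enhancer read-out: after compound pinning and an initial kinetic agonist-mode read, an EC20 of TRH (10 nM final) was injected and fluo-8 calcium signal (Ex 480/Em 530) followed at 1 s/cycle for 100 cycles in TRHR-expressing cells.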
D1 PAM – human D1 dopamine receptor positive modulation; hit rate 0.036% among 360,000; potentiation, % at 10 µM; P21728; HEK293 TREx D1 cells, calcium flux, dopamine EC20 potentiation; AID 504651; in the data active = potentiation above about 30%
Hits are given with their value; - = inactive; . = not tested or not shown. Rule as the data show it, unless noted: active = activation above about 30%; inactive = the rest.

SMILES	D1 antag	TRHR agonist	D1 ag	TRHR enhancer	D1 PAM
Cc1cccc(COC(=O)Nc2ccc(NC(=O)c3ccccc3Cl)cc2)c1	-56	-	-	-	-
CCN(CC)C1=CC2=CC(=C(C#N)C#N)CCC2CC1 (configuration not stated)	-82.2	-	487.2	-	-
CCc1ccc(OCC(=O)NNC(=O)CNC(=O)c2ccc(Br)o2)cc1	-	-	-	-	-
CCOc1ccc(-c2nnc(NC(=O)CCCOc3cccc(C)c3)o2)cc1	-33.0	-	-	-	-
Cc1sc2ncn(CC(=O)NCC(=O)N(C)C3CCCCC3)c(=O)c2c1C	-34	-	-	-	-
Cc1ccccc1OCCC(=O)OCC(=O)NCCNC(=O)COC(=O)CCOc1ccccc1C	-43	-	-	-	-
O=C(CN1C(=O)C2C3C=CC(C3)C2C1=O)OCC(=O)c1ccc(Br)cc1 (configuration not stated)	-43	-	-	-	-
COc1cc(Cl)c(C)cc1NC(=O)CSCc1nc(-c2ccc(OC)c(OC)c2)no1	-	-	-	-	-
CCCCOc1ccc(CONS(=O)(=O)c2ccc(NC(C)=O)cc2)cc1Cl	-	-	136	-	-
Clc1ccc(OCCCn2cncn2)cc1Cl	-	-	56	-	-
CCN(C(=O)COC(=O)c1ccccc1NCCO)c1cccc2ccccc12	-43	-	-	-	-
O=C1CCC2CCCCC2(O)O1 (configuration not stated)	-	-	-	33	-
Cc1ccc(N(CC(=O)NCCSCc2ccco2)S(=O)(=O)c2ccc(C)cc2)cc1	-38	-	-	-	-
CCOC(=O)c1ccc(N2C(=O)c3n[nH]c(C)c3C2c2ccccc2OC)cc1 (configuration not stated)	-	-	-	-	-
Cc1cc(F)c(F)c(C(=O)N2CCCCC2C)c1Cl (configuration not stated)	-31	-	-	-	-
Cc1ccc(S(=O)(=O)N(C)CC(=O)N2CCCCCC2)cc1	-	-	-	33	-
CCOc1ccccc1NC(=O)Nc1cc(C(=O)NCc2ccc(C)cc2)ccc1N1CCCC1	-	-	-	-	-
COc1ccc(/C=C2\Oc3cc(OC(=O)N4CCOCC4)ccc3C2=O)cc1	-	-	-	-	-
CSc1ncc(C(=O)Nc2ccccc2C)c(C)n1	-	-	-	-	-
Cc1ccc(CNC(=O)C(NS(=O)(=O)c2ccc3nc(C)sc3c2)C(C)C)cc1 (configuration not stated)	-	-	-	-	-
COc1ccc(-n2nc(C(=O)N3CCC(C)CC3)c3c4ccccc4n(C)c3c2=O)cc1Cl	-	-	-	-	-
O=C(O)CCc1nn2cc(-c3ccccc3)nc2[nH]c1=O	-79	-	-	-	-
CSc1ccc(/C=C/C(=O)c2ccc(NC(C)=O)cc2)cc1	-	-	-	-	-
CC(=O)Nc1ccc(S(=O)(=O)N2CCN(c3cc(C)ccc3C)CC2)cc1	-	-	-	-	-
O=C(Nc1ccc(N2CCCC2)c(Cl)c1)c1cccs1	-31.7	-	-	-	-
SMILES	D1 antag	TRHR agonist	D1 ag	TRHR enhancer	D1 PAM
O=C(CSc1ncnc2ccccc12)c1cccs1	-54	-	-	-	-
CC1CCN(S(=O)(=O)c2cc(C(=O)N3CCN(c4ccccc4F)CC3)n(C)c2)CC1	-	-	-	-	-
CC(C)c1ccc(/C=C2\Oc3c(ccc(O)c3CN3CCN(C)CC3)C2=O)cc1	-	-	68	-	-
Cc1ccc(-n2ncc(C(=O)NCCN3CCc4ccccc4C3)c2C2CCNCC2)cc1C	-	-	-	-	-
Cc1cc(C)c2nc(Cl)c(C3NC(=O)c4ccccc4N3)cc2c1 (configuration not stated)	-	-	-	-	-
O=S(=O)(Nc1cc(S(=O)(=O)N2CCCC2)ccc1O)c1ccc(Cl)s1	-	-	-	-	-
CC1(C(=O)Nc2cccc3ccccc23)CC1(Br)Br (configuration not stated)	-31	-	-	-	-
OCCN1CN=C(Nc2nc3ccccc3o2)NC1	-42	-	-	-	-
CCN(CC(=O)Nc1cccc(F)c1)Cc1nc2ccccc2c(=O)[nH]1	-	-	-	-	-
COc1ccc(-c2cc3ccc(O)c(CN4CCCC(C)C4)c3oc2=O)cc1OC (configuration not stated)	-	32	-	-	-
CC(C)CC(O)C(=O)Nc1cc(C(F)(F)F)ccc1Cl (configuration not stated)	-	-	-	-	-
O=C(c1cnsn1)N1CCCC(Nc2ccc(F)c(F)c2)C1 (configuration not stated)	-64.5	-	-	-	-
Oc1c(C(c2ccccc2Cl)N2CCC(O)CC2)sc2nc(-c3ccco3)nn12 (configuration not stated)	.	-	-	-	-
COc1ccc(C(CCNCc2ccc(OC)c(OC)c2)c2ccc(F)cc2)cc1 (configuration not stated)	-	-	-	-	-
CCCN(CCC)CC(O)Cn1cc(/C=C/C(=O)c2ccc(OC)cc2)c2ccccc21 (configuration not stated)	-41	-	128	-	-
COc1ccc(NC(=O)CN2CCN(c3ccccc3F)CC2)c(OC)c1	-	-	-	-	-
Cc1ccccc1C(=O)Nc1ccc(N2CCN(C)CC2)nc1	-	-	-	-	-
Cn1c(Cc2ccc3c(c2)OCO3)nnc1SCC(=O)NC1CCCC1	-33.4	-	-	-	-
O=[N+]([O-])c1cnccc1Nc1ccccc1	-	-	-	-	-
CC(C)Oc1ccc(C(=O)N(Cc2ccc(N(C)C)cc2)C2CCS(=O)(=O)C2)cc1 (configuration not stated)	-	-	-	-	-
CCOc1ccc(/C=C/c2nc(C#N)c(N3CCN(CC)CC3)o2)cc1	-	-	-	-	-
COc1ccccc1NC(=O)c1cccs1	-	-	-	-	-
CC1(C)CC(=O)c2cc(-c3nc(-c4ccc(Cl)cc4)cs3)c(=O)n(-c3ccc(F)cc3)c2C1	-	-	-	-	-
Cc1cccc(C)c1OCCCn1c(CCNC(=O)C2CCCCC2)nc2ccccc21	-	-	-	-	-
O=C(Nc1ccc(Br)cc1)c1ccc(N2C(=O)C3CCCCC3C2=O)cc1 (configuration not stated)	-36.6	-	-	-	-
Cc1ccc(N=Nc2ccc(O)c3ncccc23)cc1C	-	-	36	-	-
COc1ccccc1CNC(=O)CCCCn1c(=O)c2ccccc2n(CC(=O)Nc2cccc(Cl)c2)c1=O	-	-	-	-	-
O=C(CNc1cccc2ccccc12)N/N=C/c1ccc(OC(=O)/C=C/c2ccco2)cc1	-70	-	-	-	-

Assay outcomes: PubChem BioAssay, National Center for Advancing Translational Sciences (NCATS)
